Results: PubChem BioAssay AID1159580 (chemical genetic matrix, 2015)
“And” between values parts separate entries of the source, which are not always exact repeats. Identical values can stand only once. Screen size: about 5,500 compounds; about 2,000 (36%) were called active. Not shown: some 18% with an inconclusive outcome. Rule as the data show it: active = normalized growth mostly below about 0.91 (no sharp cut-off); inconclusive = no clear call, values can overlap the other calls; inactive = mostly above about 0.92. This is one part of the list.

Experiment: chemical genetic growth profiling, strain panel (AID 1159580);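 also: tested at 20 µM; growth read once vehicle control cultures reached saturation at 30 °C; 1 = growth at the plate median or of vehicle wells; lower values mean less growth of the strain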
Settings: S. cerevisiae deletion strains, growth OD

Measured: normalized growth

COP(=S)(OC)SCn1nnc2ccccc2c1=O
inactive: locus YAL013W, strain DEP1, hits give low values 0.987 | locus YAL021C, strain ccr4, hits give low values 1 | locus YAL026C, strain drs2, hits give low values 1 | locus YAL030W, strain snc1, hits give low values 1.03 | locus YBL061C, strain skt5, hits give low values 1.01 | locus YBR009C, strain hhf1, hits give low values 1 | locus YBR021W, strain FUR4, hits give low values 0.887 | locus YBR023C, strain chs3, hits give low values 0.997 | locus YBR171W, strain sec66, hits give low values 1.01 | locus YBR229C, strain ROT2, hits give low values 0.955 | locus YBR231C, strain swc5, hits give low values 1 | locus YBR279W, strain paf1, hits give low values 0.992 | locus YCL011C, strain gbp2, hits give low values 1 | locus YCL016C, strain dcc1, hits give low values 0.994 | locus YCL029C, strain bik1, hits give low values 0.974 | locus YCL061C, strain MRC1, hits give low values 0.996 | locus YCL069W, strain vba3, hits give low values 1.02 | locus YCR088W, strain abp1, hits give low values 1.02 | locus YDL005C, strain med2, hits give low values 1 | locus YDL035C, strain GPR1, hits give low values 0.921 | locus YDL040C, strain nat1, hits give low values 1.01 | locus YDL074C, strain BRE1, hits give low values 0.9 | locus YDL101C, strain DUN1, hits give low values 0.966 | locus YDL134C, strain PPH21, hits give low values 0.985 | locus YDL185W, strain tfp1, hits give low values 0.948 | locus YDL192W, strain arf1, hits give low values 0.976 | locus YDR001C, strain nth1, hits give low values 1.02 | locus YDR069C, strain doa4, hits give low values 0.96 | locus YDR101C, strain arx1, hits give low values 0.986 | locus YDR137W, strain rgp1, hits give low values 0.985 | locus YDR150W, strain NUM1, hits give low values 0.971 | locus YDR159W, strain sac3, hits give low values 0.927 | locus YDR162C, strain NBP2, hits give low values 0.963 | locus YDR195W, strain ref2 1.06 | locus YDR297W, strain sur2, hits give low values 0.998 | locus YDR318W, strain mcm21, hits give low values 0.972 | locus YDR334W, strain swr1, hits give low values 1.01 | locus YDR335W, strain msn5, hits give low values 1 | locus YDR388W, hits give low values 0.979 | locus YDR392W, strain spt3, hits give low values 1.03 | locus YDR502C, strain sam2, hits give low values 0.98 | locus YEL003W, strain gim4, hits give low values 0.984 | locus YEL037C, strain rad23, hits give low values 1.01 | locus YEL061C, strain CIN8 (second series), hits give low values 1.01 | locus YEL061C, strain CIN8, hits give low values 0.985 | locus YER015W, strain faa2, hits give low values 1 | locus YER016W, strain bim1, hits give low values 1.02 | locus YER110C, hits give low values 0.97 | locus YER111C, strain swi4, hits give low values 0.996 | locus YER155C, strain BEM2 (second series), hits give low values 0.999 | locus YER155C, strain BEM2, hits give low values 0.993 | locus YER167W, strain BCK2, hits give low values 0.989 | locus YFR010W, strain ubp6, hits give low values 0.98 | locus YGL078C, strain dbp3, hits give low values 0.997 | locus YGL086W, strain mad1, hits give low values 0.992 | locus YGL167C, strain pmr1, hits give low values 0.992 | locus YGL173C, strain kem1, hits give low values 1 | locus YGL227W, strain vid30, hits give low values 0.997 | locus YGL240W, strain doc1, hits give low values 0.904 | locus YGL248W, strain PDE1, hits give low values 0.953 | locus YGL253W, strain hxk2, hits give low values 0.993 | locus YGR078C, strain PAC10, hits give low values 0.953 | locus YGR135W, strain pre9, hits give low values 0.969 | locus YGR229C, strain SMI1, hits give low values 0.956 | locus YGR252W, strain gcn5, hits give low values 0.824 | locus YHR013C, strain ard1, hits give low values 0.913 | locus YHR027C, strain rpn1, hits give low values 1.02 | locus YHR030C, strain SLT2, hits give low values 0.973 and 0.958 | locus YHR079C, strain IRE1 (second series), hits give low values 0.983 | locus YHR079C, strain IRE1, hits give low values 0.979 | locus YHR094C, strain hxt1, hits give low values 0.99 | locus YHR129C, strain ARP1, hits give low values 0.967 | locus YHR142W, strain chs7, hits give low values 0.987 | locus YHR200W, strain rpn10, hits give low values 0.99 | locus YIL066C, strain RNR3, hits give low values 0.935 | locus YIL073C, strain SPO22, hits give low values 0.963 | locus YIL125W, strain kgd1, hits give low values 0.979 | locus YIR030C, strain dcg1, hits give low values 0.992 | locus YJL092W, strain hpr5, hits give low values 1.01 | locus YJL095W, strain BCK1 (second series), hits give low values 1 | locus YJL095W, strain BCK1, hits give low values 0.974 and 0.949 | locus YJL115W, strain asf1, hits give low values 0.991 | locus YJL129C, strain trk1, hits give low values 1.02 | locus YJL134W, strain LCB3, hits give low values 0.979 | locus YJL154C, strain vps35, hits give low values 1.02 | locus YJL164C, strain tpk1, hits give low values 0.984 | locus YJL166W, strain qcr8, hits give low values 1.01 | locus YJL168C, strain set2, hits give low values 0.982 | locus YJL187C, strain SWE1 (second series), hits give low values 0.977 | locus YJL187C, strain SWE1, hits give low values 1.01 | locus YJR043C, strain POL32, hits give low values 0.953 | locus YJR066W, strain TOR1, hits give low values 0.905
